Several values for one entry are separate records, joined by “and”; a condition that tells them apart may be missing. Equal values may be shown once. Inconclusive results are not listed. Activity calls are given as the source filed them. Unless noted, calls come from the whole dose curve; as a rule, active = well fitted curve in the direction sought with a large enough effect; inconclusive = small, poorly fitted or top-dose-only effect, or another doubt; inactive = no such curve, though single readings can be large; an effect the other way counts as inactive or inconclusive.

Data on eight compounds can be found in PubChem BioAssay (NCATS).

Test [1] in a line: Cell Viability - Jurkat (AID 426;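 active = dose-dependent loss of cell ATP signal giving a full or clear fitted curve, ranked by lower potency value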;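 note: potency is the fitted concentration of half-maximal effect; cells exposed to compound for 40 hours at 37 °C before ATP read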). Particulars: qHTS. The method in brief:
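Cells of the human T-cell leukemia line Jurkat (E6-1) are seeded at 5000 per well, treated with compound across a concentration range for 40 hours at 37 °C, then lysed with CellTiter-Glo; luminescence reports ATP.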
Background: qHTS replaces the single test concentration by a dilution series.

Test [2] in a line: Cell Viability - N2a (AID 540).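 For activity change, negative = cytotoxicity: plate controls were DMSO alone for no effect and tamoxifen control for full effect.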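 Note: cells exposed to compound for 40 h at 37 °C; nearly all actives have a fitted effect of over 45% in size.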 Note: potency is the fitted concentration of half-maximal effect. Particulars: N2a mouse neuroblastoma cell viability; activity change, negative = cytotoxicity: at 92.2 µM (top of the series). A digest of the protocol: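 Cytotoxicity was scored as loss of cellular ATP in N2a cells, a mouse neuroblastoma line. Compounds are applied in a qHTS concentration series for 40 hr at 37 °C.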
Test [3] is described as follows: Cellular Toxicity (caspase-3) HepG2 (AID 654).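 Note: cells exposed to compound for 16 hours before reading; 0% = DMSO alone and 100% = caspase signal from 100 µM tamoxifen.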 The method in brief: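 Caspase 3/7 activation in HepG2 is measured as rising luminescence after a 16 hr treatment at 37 °C. Values are scaled between DMSO basal and 100 uM tamoxifen, and AC50 is fitted with the Hill equation.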
A short description of test [4]: Cellular Toxicity (caspase-3) H-4-II-E (AID 663).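 Note: cells exposed to compound for 16 hr before readout; 0% = DMSO basal and 100% = 100 µM tamoxifen.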 As to conditions: Potency: caspase-3 activation. The method in brief:
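Caspase 3/7 activation measured in H-4-II-E cells in complete culture medium after 16 hr treatment at 37 °C, using luciferase-coupled substrate readout; AC50 values come from Hill-equation fits of normalized concentration-response data.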

A short description of test [5]: MultiTox-Fluor Cytotoxicity Assay - LYMP1-002 - Dead Cells (AID 960).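 Note: 0% = DMSO and 100% = tetraoctylammonium bromide; nearly all actives have a fitted effect of over 60% in size.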 The method in brief: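 Cells were plated, rested 5 hr, then treated with compound dilution series for 16 hr at 37 C. After adding substrate reagent and 60 min at room temperature, dead-cell protease fluorescence gave concentration-response curves fitted by the Hill equation.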
A short description of test [6]: MultiTox-Fluor Cytotoxicity Assay - LYMP1-003 - Live Cells (AID 962).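 Note: 0% = DMSO only and full loss = 92 µM tetraoctylammonium bromide; cytotoxic hits lower the live-cell protease signal.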 A digest of the protocol:
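Acute cytotoxicity is scored as a drop in live-cell protease activity in human lymphoblastoid LYMP1-003 cells after 16 hr compound exposure at 37 C. AC50 values come from Hill-equation modelling of concentration-response data.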

The nature of test [7]: Cell Viability - LYMP2-005 (AID 967).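 Note: plate controls were DMSO only for no effect and 92 µM tetraoctylammonium bromide control for full effect.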 The method in brief:
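CellTiter-Glo luminescence (cellular ATP) read-out; LYMP2-005 lymphoblastoid cells, 2500/well, 5 h pre-incubation, then 24 h compound exposure at 37 C in complete medium. Tetraoctylammonium bromide positive control; AC50 by standard Hill fit.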

Test [8] in a line: Cell Viability - LYMP2-009 (AID 968).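 Note: 0% = DMSO alone and the full-kill end = tetraoctylammonium bromide at 92 µM; nearly all actives have a fitted effect of over 55% in size.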
Test [9] is described as follows: Cell Viability - LYMP2-012 (AID 982).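 Note: cellular ATP by luciferase luminescence where a drop means cytotoxicity; cells exposed to compound for one day before reading; 0% = DMSO only and full loss = 92 µM tetraoctylammonium bromide; nearly all actives have a fitted effect of over 55% in size.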
Test [10] can be described thus: Cell Viability - LYMP2-018 (AID 985).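 Note: compound exposure lasted 24 hr at 37 °C; plate controls were DMSO only for no effect and tetraoctylammonium bromide at 92 µM for full effect; nearly all actives have a fitted effect of over 50% in size.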 The method in brief:
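Seed 2500 lymphoblastoid cells per well, incubate 5 hr at 37 C, add compound and incubate 24 hr at 37 C, add CellTiter-Glo, wait 30 min at room temperature, then read luminescence.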

Test [11] concerns the target Vitamin D3 receptor (Homo sapiens) (UniProt P11473). Description: qHTS assay for small molecule antagonists of vitamin D receptor signaling (AID 588541; calls by dose curve;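 note: receptor activated by calcitriol during compound treatment; % is set by controls: 0 for no effect and ±100 for the full control effect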). A digest of the protocol: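 VDR-UAS-bla HEK293T cells (2000/well, 2% charcoal-stripped FBS) were treated with titrated compounds plus 1-alpha,25-dihydroxyvitamin D3 (50 nM or 3 nM final) for 16 h at 37 C. CCF4 beta-lactamase fluorescence was read; Hill fits gave IC50.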

Test [12] has as its target Thyroid hormone receptor beta (Homo sapiens) (UniProt P10828). The experiment in a line: qHTS assay for small molecule agonists of thyroid hormone receptor beta signaling (AID 588545; calls by dose curve;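 note: 0% = DMSO only and 100% = 10 nM T3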). The method in brief: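 Efficacy and EC50 values derive from Hill fits of qHTS titration data, normalized to 10 nM T3 and DMSO-only wells. HEK 293 reporter cells were stimulated for 18 hrs at 37 C, with beta-lactamase activity measured by CCF4 fluorescence.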

A short description of test [13]: qHTS assay for small molecule antagonists of retinoid X receptor alpha signaling (AID 588546; active = well fitted inhibition curve with a large enough effect in the signal ratio, with a control signal flat, not every such curve was filed as active; the % refers to the signal ratio;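 note: cells stimulated with 9-cis-retinoic acid as agonist; % is set by controls: 0 for no effect and ±100 for the full control effect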). As to conditions: HEK293T RXRa-UAS-bla, beta-lactamase ratio, antagonist mode; measured here: W530 green channel, cytotoxicity proxy. The method in brief: (§1)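 Beta-lactamase reporter inhibition, read as CCF4 fluorescence ratio (ex 405, em 460/530 nm) after 2 h at RT. HEK293T UAS-bla cells, 2500/well, were stimulated with 9-cis-RA at 500 or 100 nM final alongside test compound for 18 h at 37 C.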

Test [14] concerns the target Retinoic acid receptor RXR-alpha (Homo sapiens) (UniProt P19793). The description is as above. Particulars: HEK293T RXRa-UAS-bla, beta-lactamase ratio, antagonist mode. The method in brief: as §1
Test [15] addresses Nuclear receptor ROR-gamma (Homo sapiens) (UniProt P51449). The experiment in a line: qHTS assay for small molecule antagonists of the retinoid-related orphan receptor gamma (ROR-gamma) signaling pathway (AID 651802). Note: nearly all actives have a fitted effect of over 60% in size. Note: potency is the fitted concentration of half-maximal effect. The method in brief: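 Steps: cells dispensed; compound or DMSO transferred by pin tool; doxycycline added to induce the ROR response element-driven luciferase; plates held 16hr at 37C; ONE-Glo added and luminescence measured.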

Test [16] is described as follows: qHTS assay for small molecule antagonists of the retinoid-related orphan receptor gamma (ROR-gamma) signaling pathway - cell viability counter screen (AID 720652; active = well fitted curve in the direction sought with a large enough effect in the repeat runs; an effect the other way counts as inactive or inconclusive;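 note: CHO reporter cells with doxycycline-induced ROR-gamma expression; compound exposure lasted 16 hr before ATP read; % is set by controls: 0 for no effect and ±100 for the full control effect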). A digest of the protocol:
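Steps: seed CHO cells bearing TET-inducible ROR and ROR response element-luciferase; rest 5 hr at 37 C; add compound, then doxycycline; incubate 16 hr; add CellTiter-Glo and read luminescence as ATP-based viability.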

The nature of test [17]: qHTS assay for small molecule agonists of the antioxidant response element (ARE) signaling pathway measured by Nrf2-dependant transcriptional activity - cell viability counter screen (AID 720653; active = well fitted curve in the direction sought with a large enough effect in the repeat runs; an effect the other way counts as inactive or inconclusive; note: % is set by controls: 0 for no effect and ±100 for the full control effect). Particulars: ARE-bla HepG2 viability, CellTiter-Glo ATP luminescence, 16 h; stronger effect = lower value. The method in brief: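 ARE-bla HepG2 cells (2,000/well) rested 5 hrs at 37C/5% CO2, then exposed to compounds in DMSO for 16 hrs. Viability was read in the same wells as intracellular ATP by luminescence, 30 min at room temperature after reagent addition.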

A short description of test [18]: qHTS assay for small molecule activators of the human pregnane X receptor (PXR) signaling pathway (AID 720659; call rule not given here; note: 0% is about no effect).
The nature of test [19]: MultiTox-Fluor Cytotoxicity Assay - LYMP1-001 - Live Cells (AID 947).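 Note: 0% = DMSO only and full inhibition = tetraoctylammonium bromide control.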
Test [20] in a line: Cell Viability - LYMP2-024 (AID 988).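 Note: plate controls were DMSO only for no effect and 92 µM tetraoctylammonium bromide for full effect; nearly all actives have a fitted effect of over 60% in size.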 The method in brief:
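qHTS cytotoxicity, human lymphoblastoid line, complete medium; 24 h cpd treatment, 37 C; CellTiter-Glo ATP luminescence readout; tetraoctylammonium bromide positive control; AC50 via Hill fit.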

Sequence of Thyroid hormone receptor beta (Homo sapiens) (P10828 whole entry, looked up): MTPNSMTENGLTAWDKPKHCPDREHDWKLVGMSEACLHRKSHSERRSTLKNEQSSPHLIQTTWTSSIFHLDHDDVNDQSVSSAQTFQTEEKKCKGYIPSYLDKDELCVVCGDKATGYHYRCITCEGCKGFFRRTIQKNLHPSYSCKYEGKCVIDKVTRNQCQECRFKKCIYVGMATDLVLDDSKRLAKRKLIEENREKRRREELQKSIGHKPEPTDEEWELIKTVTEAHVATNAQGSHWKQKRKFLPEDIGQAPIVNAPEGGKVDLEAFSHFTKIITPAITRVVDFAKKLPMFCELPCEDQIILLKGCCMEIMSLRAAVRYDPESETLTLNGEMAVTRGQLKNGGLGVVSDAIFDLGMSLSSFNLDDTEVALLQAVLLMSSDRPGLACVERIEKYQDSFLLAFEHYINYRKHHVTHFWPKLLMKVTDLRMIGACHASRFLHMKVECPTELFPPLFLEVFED
Sequence of Nuclear receptor ROR-gamma (Homo sapiens) (P51449 whole entry, looked up): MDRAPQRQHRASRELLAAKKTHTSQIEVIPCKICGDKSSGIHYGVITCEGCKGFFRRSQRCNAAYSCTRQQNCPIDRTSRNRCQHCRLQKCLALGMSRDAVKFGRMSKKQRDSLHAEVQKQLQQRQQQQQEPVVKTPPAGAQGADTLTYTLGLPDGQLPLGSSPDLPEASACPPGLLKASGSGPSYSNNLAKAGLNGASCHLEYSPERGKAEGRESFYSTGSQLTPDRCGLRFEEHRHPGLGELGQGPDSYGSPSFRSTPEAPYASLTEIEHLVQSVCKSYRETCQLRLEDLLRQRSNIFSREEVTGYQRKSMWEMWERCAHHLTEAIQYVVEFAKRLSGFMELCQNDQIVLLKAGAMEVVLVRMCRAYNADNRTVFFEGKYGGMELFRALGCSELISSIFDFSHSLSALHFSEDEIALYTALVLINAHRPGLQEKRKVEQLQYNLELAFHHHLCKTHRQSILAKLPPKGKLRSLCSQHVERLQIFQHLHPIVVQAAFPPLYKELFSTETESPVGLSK
Sequence of Vitamin D3 receptor (Homo sapiens) (P11473 whole entry, looked up): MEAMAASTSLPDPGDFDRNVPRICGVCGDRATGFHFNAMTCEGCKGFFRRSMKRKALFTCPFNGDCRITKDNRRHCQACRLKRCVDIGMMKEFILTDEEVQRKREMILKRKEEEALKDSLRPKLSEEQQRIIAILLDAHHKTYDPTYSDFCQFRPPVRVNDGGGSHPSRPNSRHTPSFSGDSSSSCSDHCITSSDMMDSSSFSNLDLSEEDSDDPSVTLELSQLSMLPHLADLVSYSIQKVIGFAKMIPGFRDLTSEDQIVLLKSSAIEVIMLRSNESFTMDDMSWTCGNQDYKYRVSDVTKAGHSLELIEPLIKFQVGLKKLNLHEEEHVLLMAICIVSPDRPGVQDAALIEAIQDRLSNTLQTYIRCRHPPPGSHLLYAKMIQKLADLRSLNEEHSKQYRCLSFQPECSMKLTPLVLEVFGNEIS
Sequence of Retinoic acid receptor RXR-alpha (Homo sapiens) (P19793 whole entry, looked up): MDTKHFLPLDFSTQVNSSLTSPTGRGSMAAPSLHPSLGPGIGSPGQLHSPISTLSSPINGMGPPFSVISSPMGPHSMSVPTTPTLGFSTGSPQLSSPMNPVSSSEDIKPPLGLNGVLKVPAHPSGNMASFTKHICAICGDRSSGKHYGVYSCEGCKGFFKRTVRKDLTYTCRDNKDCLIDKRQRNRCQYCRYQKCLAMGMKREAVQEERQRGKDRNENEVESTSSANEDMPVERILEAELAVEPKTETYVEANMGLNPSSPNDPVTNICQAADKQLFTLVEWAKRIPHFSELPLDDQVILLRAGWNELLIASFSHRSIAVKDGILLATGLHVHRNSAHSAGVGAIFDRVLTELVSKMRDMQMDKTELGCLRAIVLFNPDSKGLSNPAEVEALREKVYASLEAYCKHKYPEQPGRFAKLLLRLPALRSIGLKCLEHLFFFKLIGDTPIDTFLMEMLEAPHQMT

With `CCC(Cl)[N+](=O)[O-]` (centres undefined), in [1], the Potency was > 92 µM (inactive). Besides, the Potency result in [2], in test [4], in test [5], in test [7], in [8] and in test [9] was “inactive” each time. Moreover, the Potency result in [10], in test [12], in [15] and in [16] was “inactive” throughout. Also, the outcome in test [3], in test [6], in test [11] and in test [18] was inactive. Further, the max response in test [13] was -9.88%; in test [14], -10.3% (inactive); in test [17], -4.85% (inactive).

Regarding `C=CC(=O)OCCN(C)C`, the Potency in test [1] was > 92 µM (inactive). Moreover, the Potency result in test [2], in test [4], in test [5], in [7], in test [8] and in test [9] was “inactive” in each case. The Potency entry in test [10], in test [12], in test [15] and in [16] was “inactive” in each case. Moreover, the outcome in [3], in test [19], in [6], in test [11] and in test [18] was inactive. Also, the figures for the max response in test [13], in [14] and in [17] were -6.38%, 5.11% (inactive) and 5.35% (inactive), respectively.

Regarding `Oc1cc(Cl)c(Cl)c(Cl)c1`, the Potency was 31.6 µM (active) in test [2] and 13.3 µM (active) in test [15]. In addition, the result in test [3], in test [19], in test [6], in [11] and in test [18] was inactive. Moreover, the Potency result in test [4], in [5], in [7] and in [10] was “inactive” in each case. The max response in [17] is -10.7% (inactive).

Turning to `C=CC#N`, the Potency in test [1] was > 92 µM (inactive). The Potency result in [2], in test [4], in test [5], in test [7], in [8] and in test [9] was “inactive” in each case. In addition, the Potency result in [10], in [20], in test [12], in [15] and in test [16] was “inactive” in each case. The result in test [3], in test [19], in test [11] and in test [18] was inactive. The max response in [13] is -3.06%; in test [14], 19% (inactive); in [17], 7.55% (inactive).

Regarding `Cc1cccc(N)c1C`, the Potency in test [1] is > 92 µM (inactive). Besides, the Potency entry in [2], in test [4], in test [5], in test [7], in [8] and in test [10] was “inactive” throughout. Further, the Potency result in test [20], in test [12], in test [15] and in test [16] was “inactive” throughout. Moreover, the compound was classed as inactive in test [3], in [19], in test [6], in test [11] and in test [18]. Besides, the max response in [13] was -9%; in test [14], 13.5% (inactive); in test [17], 1.88% (inactive).

For the compound `O=Cc1ccc2c(c1)OCO2`, the Potency in test [1] is > 92 µM (inactive). In addition, the Potency entry in [2], in [4], in [5], in test [7], in test [8] and in [9] was “inactive” in each case. For the same compound, the Potency entry in test [10], in test [20], in test [12], in test [15] and in [16] was “inactive” throughout. In addition, the compound was classed as inactive in test [3], in [19], in test [6], in [11] and in test [18]. The values for the max response in [13] and in test [14] were -8.14% and -12.4% (inactive), respectively.

On to `ClCc1ccccn1`, for which the Potency in test [1] was > 92 µM (inactive). Also, the Potency entry in test [2], in test [5], in test [7], in [8], in test [9] and in test [10] was “inactive” throughout. For the same compound, the Potency entry in [20], in [12], in test [15] and in test [16] was “inactive” each time. Further, the call in [3], in test [19], in test [6], in [11] and in test [18] was inactive. Also, the max response in test [13] is 3.04% and -6.39%; in test [14], -12.8% (inactive) and -17% (inactive); in test [17] it was -0.496% (inactive) and -9.53% (inactive).

Consider `COc1ccccc1N`, for which, in test [1], the Potency was > 92 µM (inactive). Besides, the Potency result in [2], in test [4], in test [5], in test [8], in [9] and in [10] was “inactive” in each case. For the same compound, the Potency entry in test [20], in [12], in test [15] and in test [16] was “inactive” each time. Also, the compound was classed as inactive in test [19], in [6] and in test [18].
